Experiment [1] can be described thus: BET inhibitor-based combinations targeting novel dependencies in MECOM-rearranged (r) AML: SET-2 cell line (AID 2202231). Also: nearly all actives have a fitted effect of over 35% in size.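 As to viability: plate controls were DMSO treated cells for no effect and wells without cells for full effect.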 The following applies: SET-2 AML cells viability, CellTiter-Glo luminescence, 48 h; viability: active compounds read low, concentration not given here. Put shortly: (§1)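 Viability of cells (500 per well) is scored by luminescent CellTiter-Glo at 48 hr post-dosing. Eleven-point titrations are normalized to DMSO and empty controls and reduced to AUC values.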
(In general: Cellular ATP, detected with luciferase, serves as a proxy for viable cell number.)

Experiment [2] in a line: BET inhibitor-based combinations targeting novel dependencies in MECOM-rearranged (r) AML: UCSD-AML1 cell line (AID 2202235). Also: nearly all actives have a fitted effect of over 40% in size. Put shortly: (§2)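 Using pin-tool transfer, drugs were added in 11 doses to cells (500/well), incubated 48 hr, and assessed with CellTiter-Glo. Z-AUC is a mean-centring transformation applied separately to each screened line.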
A short description of experiment [3]: BET inhibitor-based combinations targeting novel dependencies in MECOM-rearranged (r) AML: AML-191 cell line (AID 2202236; also: nearly all actives have a fitted effect of over 35% in size). The procedure, abridged: as §1
The nature of experiment [4]: BET inhibitor-based combinations targeting novel dependencies in MECOM-rearranged (r) AML: AML-194 cell line (AID 2202237; also: nearly all actives have a fitted effect of over 40% in size). The procedure, abridged: as §1
Experiment [5] in a line: BET inhibitor-based combinations targeting novel dependencies in MECOM-rearranged (r) AML: HNT-34 cell line (AID 2202234). Also: nearly all actives have a fitted effect of over 35% in size. The procedure, abridged: as §2
Experiment [6] in a line: BET inhibitor-based combinations targeting novel dependencies in MECOM-rearranged (r) AML: OCI-AML3 cell line (AID 2202232). Also: nearly all actives have a fitted effect of over 35% in size. Particulars: Potency: OCI-AML3 viability. The procedure, abridged: as §1
Experiment [7] is described as follows: BET inhibitor-based combinations targeting novel dependencies in MECOM-rearranged (r) AML: MV-4-11 cell line (AID 2202233). Also: nearly all actives have a fitted effect of over 45% in size. Put shortly:
as §2

Results filed as inconclusive are left out. Unmarked numbers belong to inactive results. Calls of active or inactive are those of the source. Calls follow the shape of the dose curve; as a rule, active = well fitted curve in the direction sought with a large enough effect; inconclusive = small, poorly fitted or top-dose-only effect, or another doubt; inactive = no such curve, though single readings can be large; an effect the other way counts as inactive or inconclusive. Non-standard residues stand in square brackets, D forms with d. Residues, ends and D or L forms follow the SMILES beside them.

As a reminder, the viability is a read-out of living cells in per cent, often relative to untreated cells.
Potency is read from the fitted curve at half-maximal effect.

`COc1ccc(S(=O)(=O)NCc2ccc(C(=O)NCCc3ccc(Cl)cn3)cc2)cc1`: the viability in experiment [1] is 98%. In addition, the Potency entry in experiment [2], in experiment [3] and in experiment [4] was “inactive” throughout.
On to `O=c1ncccn1[C@@H]1O[C@H](CO)[C@@H](O)[C@H]1O`, for which the viability in experiment [1] is 109%. For the same compound, the Potency result in experiment [5], in experiment [3] and in experiment [4] was “inactive” throughout.
For `Cc1onc(-c2ccccc2)c1-c1ccc(S(N)(=O)=O)cc1`, in experiment [6], the Potency result is “inactive”.
The same measure, in the same setting: then `CN(C)CCN(C)C(=O)c1ccc(NC(=O)Nc2ccc(-c3nc(N4CCOCC4)c4ccn(CC(F)(F)F)c4n3)cc2)cc1`, with 0.934 µM (active).
Turning to `OCCOc1ccc(/C(=C(/CCCl)c2ccccc2)c2ccccc2)cc1`, in experiment [1], the Potency was 16.6 µM (active). Moreover, the Potency entry in experiment [2] and in experiment [4] was “inactive” throughout.
For the compound `CC(=O)C1CCC2C3CCC4=CC(=O)CCC4(C)C3CCC12C` (stereo unspecified), in experiment [1], the Potency is 18.6 µM (active). Moreover, in experiment [2], the Potency entry was “inactive”.
`Nc1ncn([C@H]2C[C@H](O)[C@@H](CO)O2)c(=O)n1`: the Potency was 0.417 µM (active) in experiment [6] and 0.332 µM (active) in experiment [7].
As to `CCOC(=O)[C@@]1(CCCCCCOc2ccc(Cl)cc2)CO1`, the viability in experiment [1] is 92%. Besides, the Potency result in experiment [2] and in experiment [4] was “inactive” throughout.
On to `CN[C@@H](C)C(=O)N[C@H](C(=O)N1CCC[C@H]1C(=O)Nc1sc(-c2ncco2)nc1-c1ccccc1)C1CCCCC1`, for which the viability in experiment [1] was 112%. Further, in experiment [2], the Potency is 1.18 µM (active). Also, the Potency result in experiment [4] is “inactive”.
With `CC/C(=C(/c1ccc(/C=C/C(=O)O)cc1)c1ccc2[nH]ncc2c1)c1ccc(F)cc1Cl`, in experiment [1], the viability was 98.4%. The Potency result in experiment [2], in experiment [3] and in experiment [4] was “inactive” in each case.
As for `CC[C@H]1OC(=O)[C@H](C)[C@@H](O[C@H]2C[C@@](C)(OC)[C@@H](O)[C@H](C)O2)[C@H](C)[C@@H](O[C@@H]2O[C@H](C)C[C@H](N(C)C)[C@H]2O)[C@](C)(O)C[C@@H](C)CN(C)[C@H](C)[C@@H](O)[C@]1(C)O`, the Potency in experiment [1] is 0.468 µM (active). Besides, the Potency result in experiment [2] and in experiment [4] was “inactive” each time.
`O=C(O)CCCCN(CCc1ccccc1OCc1ccc(CCc2ccccc2)cc1)Cc1ccc(C(=O)O)cc1`: in experiment [1], the viability was 108%. Moreover, the Potency in experiment [5] was 2.09 µM (active). The Potency entry in experiment [3] and in experiment [4] was “inactive” throughout.
As to `COc1ccc2[nH]c3c(c2c1)CCN[C@]31CS[C@@H]2c3c(OC(C)=O)c(C)c4c(c3[C@H](COC1=O)N1[C@@H]2[C@H]2c3c(cc(C)c(OC)c3O)C[C@@H]([C@@H]1O)N2C)OCO4`, the Potency in experiment [6] is 0.0034 µM (active); in experiment [7], 0.0019 µM (active); in experiment [5] it was 0.0034 µM (active); in experiment [2], 0.0038 µM (active); in experiment [3], 0.0048 µM (active); in experiment [4], 0.0038 µM (active).
In the case of `CC(C)C[C@@H]1NC(=O)[C@@H](C(C)C)NC(=O)[C@@H]2CCCN2C(=O)[C@@H](CC(=O)O)NC(=O)[C@@H](Cc2c[nH]c3ccccc23)NC1=O` (cyclo(L[dW][dD]P[dV])), the Potency entry in experiment [6], in experiment [7], in experiment [5], in experiment [2], in experiment [3] and in experiment [4] was “inactive” throughout.
Consider `Cc1ncc(NC(=O)c2cccc(C(F)(F)F)c2)cc1-c1cnc(OC2CCOCC2)c(N2CCOCC2)c1`, for which the Potency was 0.0833 µM (active) in experiment [6]; 16.6 µM (active) in experiment [7]; 6.61 µM (active) in experiment [5]; 8.33 µM (active) in experiment [2]; 11.8 µM (active) in experiment [3].
As for `C=C1CC[C@@H]2[C@](C)(CO)[C@H](O)CC[C@@]2(C)[C@@H]1C/C=C1/C(=O)OC[C@H]1O`, the Potency in experiment [6] was 3.72 µM (active); in experiment [7] it was 2.95 µM (active); in experiment [5] it was 5.25 µM (active); in experiment [2] it was 10.5 µM (active); in experiment [3], 5.9 µM (active); in experiment [4], 9.34 µM (active).
For the compound `CC(C)=CCC[C@](C)(O[C@@H]1O[C@H](CO[C@@H]2O[C@H](CO)[C@@H](O)[C@H](O)[C@H]2O)[C@@H](O)[C@H](O)[C@H]1O)[C@H]1CC[C@]2(C)[C@@H]1[C@H](O)C[C@@H]1[C@@]3(C)CC[C@H](O[C@@H]4O[C@H](CO)[C@@H](O)[C@H](O)[C@H]4O[C@@H]4O[C@H](CO)[C@@H](O)[C@H](O)[C@H]4O)C(C)(C)[C@@H]3CC[C@]12C`, the Potency result in experiment [6], in experiment [7], in experiment [5], in experiment [2], in experiment [3] and in experiment [4] was “inactive” throughout.
Consider `CC(C)(O)CC[C@@H](O)[C@](C)(O)[C@H]1CC[C@@]2(O)C3=CC(=O)[C@@H]4C[C@@H](O)[C@@H](O)C[C@]4(C)[C@H]3CC[C@]12C`, for which the Potency result in experiment [6], in experiment [7], in experiment [5], in experiment [2], in experiment [3] and in experiment [4] was “inactive” in each case.
Regarding `COc1cc(C)[nH]c(=O)c1CN1CCc2c(Cl)cc([C@H](OC)C3COC3)c(Cl)c2C1=O`, the Potency entry in experiment [6], in experiment [7], in experiment [5], in experiment [2], in experiment [3] and in experiment [4] was “inactive” each time.
As to `Cc1ccc(-c2nn(C(C)(C)CNC(=O)c3ccncc3)c3ncnc(N)c23)cc1`, the Potency is 16.6 µM (active) in experiment [6]; 11.8 µM (active) in experiment [7]; 8.33 µM (active) in experiment [5]; 7.42 µM (active) in experiment [2]; 7.42 µM (active) in experiment [3]; 7.42 µM (active) in experiment [4].

The values above are taken from PubChem BioAssay (NCATS).
